DT40 TDP1 CPT – DT40-hTDP1 cell growth loss with CPT | AID 686979 | Potency, µM (titrated, usually from 46.2 µM), inactives show top-dose activity change, negative = growth inhibition, actives largely listed as inhibitors | chicken DT40 Tdp1-/-;hTDP1 cells + 20 nM CPT, ATP luminescence, 48 h | 420,000 compounds, 12% hits; further: on the % scale 0 is the no-effect control and ±100 the full control effect; nearly all actives have a fitted effect of over 55% in size
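Chicken DT40 Tdp1-/- cells stably complemented with human TDP1 were seeded at 400 cells/well in medium containing 20 nM camptothecin, exposed to pin-transferred compounds, and grown at 37 °C for at least 48 hr. Viability was read as ATP luminescence.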
TDP1 inh – inhibitors of human tyrosyl-DNA phosphodiesterase TDP1; 350,000 compounds, 0.28% hits; Q9NUW8; Potency, µM (doses to about 130 µM), inactives show at the top dose activity change, negative = inhibition, usual class: inhibitors; recombinant TDP1, AlphaScreen DNA substrate cleavage; further: on the % scale 0 is the no-effect control and ±100 the full control effect; nearly all actives have a fitted effect of over 40% in size
Target sequence (Q9NUW8 whole entry, looked up): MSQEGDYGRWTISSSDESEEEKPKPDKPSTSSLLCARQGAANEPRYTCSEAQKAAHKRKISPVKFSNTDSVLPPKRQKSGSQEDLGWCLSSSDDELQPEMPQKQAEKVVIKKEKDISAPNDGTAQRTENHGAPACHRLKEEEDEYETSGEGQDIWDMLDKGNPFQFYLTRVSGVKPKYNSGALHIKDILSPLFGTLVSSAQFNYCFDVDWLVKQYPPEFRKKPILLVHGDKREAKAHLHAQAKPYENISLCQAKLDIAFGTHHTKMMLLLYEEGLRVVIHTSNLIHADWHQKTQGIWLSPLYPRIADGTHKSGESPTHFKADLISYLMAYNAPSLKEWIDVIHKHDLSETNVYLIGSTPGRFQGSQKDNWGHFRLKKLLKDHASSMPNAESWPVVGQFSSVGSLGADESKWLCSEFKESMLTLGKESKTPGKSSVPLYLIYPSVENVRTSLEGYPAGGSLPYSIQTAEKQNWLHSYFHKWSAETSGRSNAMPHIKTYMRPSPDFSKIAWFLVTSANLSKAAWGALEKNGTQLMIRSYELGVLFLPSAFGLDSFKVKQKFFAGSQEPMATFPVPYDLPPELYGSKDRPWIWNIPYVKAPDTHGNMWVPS
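Here, a 5' biotin and 3' phosphotyrosine-FITC DNA oligonucleotide reports Tdp1 activity: intact substrate bridges AlphaScreen beads, while cleavage leaves a 3' phosphate and drops signal. All incubations at room temperature.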
TDP1 cell noCPT – qHTS for Inhibitors of human tyrosyl-DNA phosphodiesterase 1 (TDP1): qHTS in cells in absence of CPT; DT40 Tdp1-/- hTDP1 cells, no CPT, ATP luminescence, 48 h; Potency, µM (titrated, usually from 46.2 µM), for inactives: top-dose activity change, negative = growth inhibition, hits mostly inhibitors; 420,000 compounds, 15% hits; AID 686978, 2013; further: on the % scale 0 is the no-effect control and ±100 the full control effect; nearly all actives have a fitted effect of over 55% in size
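Camptothecin absent (DMSO only). Human TDP1-complemented DT40 knockout cells, 400 cells/well, 37 °C for minimum 48 hr; ATP measured via CellTiter-Glo, 30 min dark incubation, luminescence.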
ClpP mod – qHTS Assay for Activators of ClpP | 340,000 compounds, 1.9% hits | Potency, µM (highest dose often 57.5 µM), for the others: top-dose activity change, negative = active | purified B. subtilis ClpP, FRET peptide cleavage, 20 min | ATP-dependent Clp protease proteolytic subunit (Bacillus subtilis (strain 168)), P80244; active means well fitted falling curve with a large enough effect; inconclusive means small, poorly fitted or top-dose-only effect; inactive means no such curve, though single readings can be large or run the other way; further: the source files actives as falling curves though it sought activators and does not explain the sign; nearly all actives have a fitted effect of over 65% in size
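FRET quenching reversal measured ClpP activation: 10 microg/mL B. subtilis ClpP at pH 8 with the FRET-FV decapeptide, read at 430 nm after 320 nm excitation. The 20-min minus 0-min signal was scaled between DMSO/no-enzyme wells and ADEP (5.8 microM final).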
* = called active by the depositor; ? = inconclusive; . = no result given; [ ] = dose if it differs, or a comment. An excerpt weighted towards active compounds, which were near 17% of everything screened. Unless noted, the call rests on the fitted dose curve; in most records, active means well fitted curve in the direction sought with a large enough effect; inconclusive means small, poorly fitted or top-dose-only effect, or another doubt; inactive means no such curve, though single readings can be large; an effect the other way counts as inactive or inconclusive. Potency means the concentration at half of the fitted maximal effect.

SMILES	DT40 TDP1 CPT	TDP1 inh	TDP1 cell noCPT	ClpP mod
CCOc1ccccc1OCCCC(=O)Nc1sccc1C(N)=O	?	0.0%	16.4µM*	3.8%
Cc1ccc(Nc2nc3ccccc3c(=O)[nH]2)cc1C	?	5.0%	?	.
Brc1ccc(-c2csc(N/N=C/c3ccco3)n2)cc1	?	5.0%	10.3µM*	.
CC1CCN(CCCNC(=O)C2CCN(S(=O)(=O)N3CCC4(CC3)OCCO4)CC2)CC1	-3.0%	1.9%	27.5%	-0.2%
O=S(=O)(c1ccccc1)N1CCN(S(=O)(=O)c2ccc3c(c2)OCCO3)CC1	.	-0.3%	.	.
COc1cc(C(=O)N2CC(=O)Nc3ccccc32)cc(OC)c1OC	8.2µM*	.	8.2µM*	0.8%
COc1cccc(CSc2nc3n(n2)C(CC(C)C)C(C(=O)Nc2ccccc2C)=C(C)N3)c1 (stereo not drawn)	?	4.4%	-37.7%	-10.1%
Cc1sc2nc(CSCC(=O)Nc3ccc(N4CCOCC4)cc3)[nH]c(=O)c2c1C	?	-3.5%	?	-2.1%
CC(C)(C)NC(=O)C1C(c2ccccc2)=Nc2ccccc2N1C(=O)c1ccc(C(F)(F)F)cc1 (stereo not drawn)	?	.	16.4µM*	-2.7%
CC(C)(C)c1ccc(C(=O)N2CCCCC2CCN2CCCCC2)cc1 (stereo not drawn)	?	2.3%	?	-1.4%
O=C(NCC(c1ccc2c(c1)OCO2)N1CCN(c2ccccc2F)CC1)c1ccccc1F (stereo not drawn)	11.6µM*	8.8%	14.6µM*	-2.1%
COc1ccc([C@@H]2C[C@H]3CN(Cc4ccccc4OC)C(=O)[C@]34CCCN24)cc1C	?	-2.8%	18.4µM*	-1.0%
Cc1ccc(C(c2cccc(Br)c2)c2c(C)[nH]c3ccccc23)s1 (stereo not drawn)	-67.9%	6.4%	-80.9%	1.9%
Cc1ccc(-c2nnc(N3CCN(C(=O)Cn4c(=O)n(C)c5ccccc54)CC3)c3ccccc23)cc1	?	2.3%	16.4µM*	0.8%
O=C1c2ccccc2C(=O)N1c1nc(-c2ccc(F)cc2)cs1	-8.0%	.	?	0.1%
COC(=O)c1scc(-c2ccc(C)cc2)c1S(=O)(=O)Nc1cc(C)ccc1OC	?	3.2%	23.1µM*	0.4%
CC(=O)n1cc([C@H]2C=C(C(=O)N3CCN(Cc4ccccc4)CC3)O[C@@H](OCCCCO)C2)c2ccccc21	?	5.1%	?	-4.3%
O=C(NCc1ccccc1CN1CCCC1)c1cc2cc(Cl)ccc2o1	18.4µM*	-0.4%	?	-5.0%
Clc1ccc(-c2csc(N/N=C/c3ccco3)n2)cc1	?	12.4%	7.31µM*	0.0%
CC(=O)Nc1nc(C)c(CCC2OCCO2)c(=O)[nH]1	-3.5%	.	-8.2%	-0.4%
CCOc1ccc(NC(=O)Nc2nnc(N3CCCCC3C)s2)cc1 (stereo not drawn)	23.1µM*	8.6%	23.1µM*	0.5%
CC(C)(C)C(=O)N1CCN(c2ccc(NC(=O)c3ccc([N+](=O)[O-])o3)cc2)CC1	2.59µM*	4.9%	6.51µM*	.
COc1ccc(NC(=O)C2(c3cccs3)CCOCC2)cc1	-1.7%	-1.2%	2.6%	-3.6%
CC(=O)NC12CC3CC(C1)CC(C(=O)N1CCN(S(=O)(=O)c4ccccc4C#N)CC1)(C3)C2	-5.2%	.	-14.9%	.
CCOc1ccc2[nH]c(=O)c(CN(CCc3ccccc3)C(=O)c3cnccn3)cc2c1	?	4.2%	16.4µM*	-6.5%
O=C(COc1ccc(Br)cc1)Nc1nc(-c2cccnc2)cs1	?	2.7%	-28.8%	-3.5%
COc1ccccc1/C=C/C(=O)OCC(=O)Nc1ccc2c(c1)OCCO2	2.1%	0.2%[56.1 µM]	4.1%	45.9%

Screening results as filed in PubChem.
